Reference: PubChem BioAssay AID1851 (National Center for Advancing Translational Sciences (NCATS), 2009)
Hit rate of the full screen: of about 16,000 compounds, about 2,600 (16%) were called active. Another 20% or so got no clear call; they are omitted. Calls come from the whole dose curve; as a rule, active = well fitted curve in the direction sought with a large enough effect; inconclusive = small, poorly fitted or top-dose-only effect, or effect the other way; inactive = no such curve, though single readings can be large or run the other way. Not all results are given here. Square brackets hold non-standard residues; d marks the D form. Peptide text beside a SMILES is read from it.

What follows are compounds tested against Cytochrome P450 2D6 (Homo sapiens) (UniProt P10635) (assay: Cytochrome panel assay with activity outcomes). Details: recombinant CYP, pro-luciferin dealkylation, luminescence, p450-cyp2d6; series mostly up to 57.1 µM; activity, negative = inhibition: at the top concentration.
Sequence of Cytochrome P450 2D6 (Homo sapiens) (P10635 whole entry, looked up): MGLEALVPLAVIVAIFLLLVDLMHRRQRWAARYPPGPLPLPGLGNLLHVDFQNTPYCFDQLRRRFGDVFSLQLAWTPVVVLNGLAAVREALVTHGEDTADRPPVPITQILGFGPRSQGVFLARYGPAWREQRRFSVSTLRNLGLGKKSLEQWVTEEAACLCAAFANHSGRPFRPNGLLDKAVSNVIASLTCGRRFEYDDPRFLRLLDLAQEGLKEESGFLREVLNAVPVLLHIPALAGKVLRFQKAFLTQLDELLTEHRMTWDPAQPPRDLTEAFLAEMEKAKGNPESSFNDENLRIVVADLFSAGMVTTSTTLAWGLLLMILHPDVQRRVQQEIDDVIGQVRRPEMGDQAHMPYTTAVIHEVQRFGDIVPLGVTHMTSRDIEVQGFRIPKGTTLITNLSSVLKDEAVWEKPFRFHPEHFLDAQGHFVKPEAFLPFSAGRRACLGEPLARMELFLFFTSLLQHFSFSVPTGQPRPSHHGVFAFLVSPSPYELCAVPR
% is set by controls: 0 for no effect and ±100 for the full control effect.

Row | SMILES | AC50 | activity, negative = inhibition
1 | CCC(C)NS(=O)(=O)c1ccc(NC(=O)CCC2CCCCC2)cc1 (stereo not given) | – | -5.09% (inactive)
2 | COC(=O)\C(C(C)=O)=C(/C=C/C=C/C=C/N(C)C)N(C)C | – | -21.3% (inactive)
3 | CC(C)NC(=O)CC(=O)N/N=C/c1ccc(Br)cc1 | – | -10.9% (inactive)
4 | Cc1cc2[nH]c(=O)c3ccccc3n2n1 | – | -11.2% (inactive)
5 | CCOC(=O)N1CCN(CC(=O)c2ccc3c(c2)CCN3)CC1 | – | -23.3% (inactive)
6 | CCOc1ccc(Cl)cc1CNCCNCC(C)O (stereo not given) | 3160 nM (active) | –
7 | CCN1C(=O)[C@@H]2[C@H]3C(=CC[C@@H]2C1=O)C1(OCCCO1)[C@H]1O[C@@H]1[C@H]3O | – | -15.6% [at 11.4 µM] (inactive)
8 | COC(=O)[C@@]1(Cc2ccc(OC)cc2)[C@@H]2C(=CC(=O)[C@H]2CC(=O)C(=O)N2CCCC2)CN1C(=O)c1ccccc1 | – | -5.71% (inactive)
9 | c1ccc(CNc2ccnc(-c3ccc4c(c3)OCO4)n2)cc1 | 1580 nM (active) | –
10 | CC1CCCN(CC(O)COCC2COc3ccccc3O2)C1 (stereo not given) | 2510 nM (active) | –
11 | CC(C)(C)Cn1nc(-c2ccc(Cl)cc2)c2c(N)ncnc21 | – | 11.5% (inactive)
12 | NCC(=O)N[C@H](CO)C(=O)O (H-Gly-[dS]-OH) | – | 6.25% [at 11.4 µM] (inactive)
13 | Cc1cc([N+](=O)[O-])c(C)c(Br)c1C | – | -1.18% [at 11.4 µM] (inactive)
14 | Cc1ccc(OCCCC(=O)NCc2ccco2)cc1 | – | 7.23% (inactive)
15 | Cn1cccc1C(=O)N1CCC2(CCN(Cc3nccs3)CC2)CC1 | – | -10% (inactive)
16 | Cc1nc2cnc(N3CCOCC3)nc2n(C)c1=O | – | -3.65% (inactive)
17 | COc1ccc(/C=N/NC(=O)c2cc(-c3ccc(C)cc3C)nc3ccccc23)cc1COC(C)=O | – | 1.39% (inactive)
18 | CO[C@H]1COC(=O)CCC[C@H](C)[C@@H](OC)COC(=O)C/C=C\[C@@H]1C | – | -0.797% [at 11.4 µM] (inactive)
19 | Cc1cc[n+](CC(=O)Nc2cc(C(F)(F)F)ccc2Cl)cc1 | 224 nM (active) | –
20 | O=c1c(-c2ccccc2)nc2cncnc2n1-c1ccccc1 | – | -2.82% (inactive)
21 | C/C(=N\Nc1nnc(C)c(=O)[nH]1)C(=O)O | – | -0.0511% (inactive)
22 | O=C(O)/C=C(/C(=O)O)[C@]12CCN3CC4=CCO[C@@H]5CC(=O)N[C@@H]1[C@H]5[C@H]4C[C@H]32 | – | -1.84% [at 11.4 µM] (inactive)
23 | COC(=O)c1[nH]c2cc(OC)ccc2c1NC(=O)CCN1CCSCC1 | – | -12.3% (inactive)
24 | CC1=C(C(=O)Nc2cccnc2)C(c2cccnc2)n2nc(-c3cccs3)nc2N1 (stereo not given) | – | 11.8% (inactive)
25 | Cc1ccc(Oc2nc(-c3ccccc3)ncc2S(C)(=O)=O)cc1 | inactive | –
